Laboratory results taken from ChEMBL document CHEMBL2218924, “A broad activity screen in support of a chemogenomic map for kinase signalling research and drug discovery” (Biochem J, 2013).

How the values were obtained:
[1] = target: Serine/threonine-protein kinase PAK 4 (Homo sapiens) (UniProt O96013); settings: at 1 µM
[2] = target: Serine/threonine-protein kinase PAK 4 (Homo sapiens) (UniProt O96013); settings: at 10 µM
[3] = target: Serine/threonine-protein kinase PAK 5 (Homo sapiens) (UniProt Q9P286); settings: at 1 µM
[4] = target: Serine/threonine-protein kinase PAK 5 (Homo sapiens) (UniProt Q9P286); settings: at 10 µM
[5] = target: Activated CDC42 kinase 1 (Homo sapiens) (UniProt Q07912); settings: at 10 µM
[6] = target: T1, Activin receptor type-1B (Homo sapiens) (UniProt P36896); settings: at 1 µM
T1 sequence (whole entry): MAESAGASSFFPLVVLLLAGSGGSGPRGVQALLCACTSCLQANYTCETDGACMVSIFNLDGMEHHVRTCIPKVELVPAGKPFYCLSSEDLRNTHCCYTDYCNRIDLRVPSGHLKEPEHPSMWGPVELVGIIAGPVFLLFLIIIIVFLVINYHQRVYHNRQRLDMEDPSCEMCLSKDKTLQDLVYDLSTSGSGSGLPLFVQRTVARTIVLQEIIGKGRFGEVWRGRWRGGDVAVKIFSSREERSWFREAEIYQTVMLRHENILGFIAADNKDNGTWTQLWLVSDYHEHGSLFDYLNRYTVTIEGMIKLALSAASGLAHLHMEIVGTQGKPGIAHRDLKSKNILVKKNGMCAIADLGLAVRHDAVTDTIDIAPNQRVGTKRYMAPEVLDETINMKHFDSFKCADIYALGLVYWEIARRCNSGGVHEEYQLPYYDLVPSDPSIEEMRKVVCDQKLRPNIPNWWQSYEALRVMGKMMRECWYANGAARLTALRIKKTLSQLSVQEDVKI

[7] = target: T1, Activin receptor type-1B (Homo sapiens); settings: at 10 µM
[8] = target: T2, AMP-activated protein kinase (AMPK) alpha-1/beta-1/gamma-1 (Homo sapiens) (UniProt P54619+Q9Y478+Q13131); settings: at 10 µM
[9] = target: T3, AMP-activated protein kinase, AMPK (Homo sapiens) (UniProt P54646+O43741+P54619+Q9UGJ0+Q9Y478+Q13131+Q9UGI9); settings: at 10 µM
[10] = target: Serine/threonine-protein kinase PAK 6 (Homo sapiens) (UniProt Q9NQU5); settings: at 1 µM
[11] = target: Serine/threonine-protein kinase PAK 6 (Homo sapiens) (UniProt Q9NQU5); settings: at 10 µM
[12] = target: Activated CDC42 kinase 1 (Homo sapiens) (UniProt Q07912); settings: at 1 µM
[13] = target: ALK tyrosine kinase receptor (Homo sapiens) (UniProt Q9UM73); settings: at 1 µM
[14] = target: ALK tyrosine kinase receptor (Homo sapiens) (UniProt Q9UM73); settings: at 10 µM
[15] = target: T2, AMP-activated protein kinase (AMPK) alpha-1/beta-1/gamma-1 (Homo sapiens); settings: at 1 µM
[16] = target: T3, AMP-activated protein kinase, AMPK (Homo sapiens); settings: at 1 µM
[17] = target: T4, NUAK family SNF1-like kinase 1 (Homo sapiens) (UniProt O60285); settings: at 1 µM
T4 sequence (whole entry): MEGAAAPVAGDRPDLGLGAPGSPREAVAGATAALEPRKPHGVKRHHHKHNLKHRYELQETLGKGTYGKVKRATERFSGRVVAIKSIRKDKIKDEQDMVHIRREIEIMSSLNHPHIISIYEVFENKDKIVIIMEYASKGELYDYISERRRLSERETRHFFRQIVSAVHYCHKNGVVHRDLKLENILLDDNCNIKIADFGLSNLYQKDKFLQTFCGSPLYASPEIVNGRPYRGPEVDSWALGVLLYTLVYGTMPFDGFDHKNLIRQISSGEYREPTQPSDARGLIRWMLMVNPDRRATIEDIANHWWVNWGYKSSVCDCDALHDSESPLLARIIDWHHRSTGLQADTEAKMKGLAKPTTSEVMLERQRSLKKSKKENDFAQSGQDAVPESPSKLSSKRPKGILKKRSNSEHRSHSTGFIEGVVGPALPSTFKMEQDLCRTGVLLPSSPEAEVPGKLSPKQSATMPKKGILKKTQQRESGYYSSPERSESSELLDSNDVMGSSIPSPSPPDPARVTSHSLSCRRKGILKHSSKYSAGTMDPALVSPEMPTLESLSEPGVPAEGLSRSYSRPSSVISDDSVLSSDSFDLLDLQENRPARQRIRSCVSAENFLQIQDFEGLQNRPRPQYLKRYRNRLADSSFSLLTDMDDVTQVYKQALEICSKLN

[18] = target: T4, NUAK family SNF1-like kinase 1 (Homo sapiens); settings: at 10 µM
[19] = target: PAS domain-containing serine/threonine-protein kinase (Homo sapiens) (UniProt Q96RG2); settings: at 10 µM
[20] = target: T5, Mitogen-activated protein kinase kinase kinase 5 (Homo sapiens) (UniProt Q99683); settings: at 1 µM
T5 sequence (whole entry): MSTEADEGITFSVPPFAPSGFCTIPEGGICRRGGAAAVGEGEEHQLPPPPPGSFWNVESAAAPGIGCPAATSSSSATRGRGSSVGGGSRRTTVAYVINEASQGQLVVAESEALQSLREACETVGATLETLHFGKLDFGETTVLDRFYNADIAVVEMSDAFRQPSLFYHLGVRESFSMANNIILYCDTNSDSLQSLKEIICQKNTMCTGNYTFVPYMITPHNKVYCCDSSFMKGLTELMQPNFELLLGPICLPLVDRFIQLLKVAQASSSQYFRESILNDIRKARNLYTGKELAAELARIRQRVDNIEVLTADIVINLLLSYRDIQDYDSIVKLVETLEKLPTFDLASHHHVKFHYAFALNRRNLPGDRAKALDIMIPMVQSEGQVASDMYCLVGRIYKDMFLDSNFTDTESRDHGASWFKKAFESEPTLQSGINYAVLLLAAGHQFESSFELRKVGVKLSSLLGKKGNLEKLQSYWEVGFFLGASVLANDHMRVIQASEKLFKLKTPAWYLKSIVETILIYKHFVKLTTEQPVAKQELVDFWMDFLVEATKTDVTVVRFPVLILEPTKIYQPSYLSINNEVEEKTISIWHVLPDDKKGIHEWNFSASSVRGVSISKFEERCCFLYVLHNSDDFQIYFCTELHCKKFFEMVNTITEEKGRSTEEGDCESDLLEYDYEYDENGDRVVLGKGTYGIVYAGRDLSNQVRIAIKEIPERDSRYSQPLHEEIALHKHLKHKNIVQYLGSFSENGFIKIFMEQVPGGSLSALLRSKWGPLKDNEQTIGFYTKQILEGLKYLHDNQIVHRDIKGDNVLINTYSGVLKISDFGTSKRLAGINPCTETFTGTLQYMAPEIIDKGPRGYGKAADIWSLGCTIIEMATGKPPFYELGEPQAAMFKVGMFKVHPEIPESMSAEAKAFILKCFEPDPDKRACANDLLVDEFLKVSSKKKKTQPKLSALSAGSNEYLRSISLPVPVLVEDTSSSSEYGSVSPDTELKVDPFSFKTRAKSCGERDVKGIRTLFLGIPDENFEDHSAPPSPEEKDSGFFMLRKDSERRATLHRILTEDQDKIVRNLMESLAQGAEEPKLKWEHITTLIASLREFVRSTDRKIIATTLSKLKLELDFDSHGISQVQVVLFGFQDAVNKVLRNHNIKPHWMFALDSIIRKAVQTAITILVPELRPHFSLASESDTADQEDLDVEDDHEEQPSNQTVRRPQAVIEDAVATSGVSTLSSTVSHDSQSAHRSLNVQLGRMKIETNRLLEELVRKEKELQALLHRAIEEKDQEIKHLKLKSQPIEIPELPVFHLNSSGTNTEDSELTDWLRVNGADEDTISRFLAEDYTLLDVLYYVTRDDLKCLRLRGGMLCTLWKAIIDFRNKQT

Sequence of Serine/threonine-protein kinase PAK 5 (Homo sapiens) (Q9P286 whole entry, looked up): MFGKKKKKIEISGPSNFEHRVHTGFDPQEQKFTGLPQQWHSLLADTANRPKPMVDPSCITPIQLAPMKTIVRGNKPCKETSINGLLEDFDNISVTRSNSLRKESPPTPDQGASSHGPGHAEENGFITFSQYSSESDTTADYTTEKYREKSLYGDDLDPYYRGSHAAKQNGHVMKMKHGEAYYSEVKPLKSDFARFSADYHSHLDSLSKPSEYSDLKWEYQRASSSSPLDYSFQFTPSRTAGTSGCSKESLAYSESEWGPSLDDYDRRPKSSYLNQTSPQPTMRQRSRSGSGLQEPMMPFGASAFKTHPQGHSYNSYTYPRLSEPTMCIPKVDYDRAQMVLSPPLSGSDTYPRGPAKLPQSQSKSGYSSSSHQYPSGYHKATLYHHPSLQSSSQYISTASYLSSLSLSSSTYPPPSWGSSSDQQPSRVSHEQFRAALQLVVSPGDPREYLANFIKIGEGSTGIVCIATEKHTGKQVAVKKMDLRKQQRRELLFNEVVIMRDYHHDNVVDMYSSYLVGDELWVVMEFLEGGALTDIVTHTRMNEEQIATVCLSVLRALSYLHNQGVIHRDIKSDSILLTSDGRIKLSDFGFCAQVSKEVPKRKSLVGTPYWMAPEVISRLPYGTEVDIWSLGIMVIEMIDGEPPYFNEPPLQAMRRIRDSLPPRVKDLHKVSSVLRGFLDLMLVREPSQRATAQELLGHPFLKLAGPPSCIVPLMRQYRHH
Sequence of Activated CDC42 kinase 1 (Homo sapiens) (Q07912 whole entry, looked up): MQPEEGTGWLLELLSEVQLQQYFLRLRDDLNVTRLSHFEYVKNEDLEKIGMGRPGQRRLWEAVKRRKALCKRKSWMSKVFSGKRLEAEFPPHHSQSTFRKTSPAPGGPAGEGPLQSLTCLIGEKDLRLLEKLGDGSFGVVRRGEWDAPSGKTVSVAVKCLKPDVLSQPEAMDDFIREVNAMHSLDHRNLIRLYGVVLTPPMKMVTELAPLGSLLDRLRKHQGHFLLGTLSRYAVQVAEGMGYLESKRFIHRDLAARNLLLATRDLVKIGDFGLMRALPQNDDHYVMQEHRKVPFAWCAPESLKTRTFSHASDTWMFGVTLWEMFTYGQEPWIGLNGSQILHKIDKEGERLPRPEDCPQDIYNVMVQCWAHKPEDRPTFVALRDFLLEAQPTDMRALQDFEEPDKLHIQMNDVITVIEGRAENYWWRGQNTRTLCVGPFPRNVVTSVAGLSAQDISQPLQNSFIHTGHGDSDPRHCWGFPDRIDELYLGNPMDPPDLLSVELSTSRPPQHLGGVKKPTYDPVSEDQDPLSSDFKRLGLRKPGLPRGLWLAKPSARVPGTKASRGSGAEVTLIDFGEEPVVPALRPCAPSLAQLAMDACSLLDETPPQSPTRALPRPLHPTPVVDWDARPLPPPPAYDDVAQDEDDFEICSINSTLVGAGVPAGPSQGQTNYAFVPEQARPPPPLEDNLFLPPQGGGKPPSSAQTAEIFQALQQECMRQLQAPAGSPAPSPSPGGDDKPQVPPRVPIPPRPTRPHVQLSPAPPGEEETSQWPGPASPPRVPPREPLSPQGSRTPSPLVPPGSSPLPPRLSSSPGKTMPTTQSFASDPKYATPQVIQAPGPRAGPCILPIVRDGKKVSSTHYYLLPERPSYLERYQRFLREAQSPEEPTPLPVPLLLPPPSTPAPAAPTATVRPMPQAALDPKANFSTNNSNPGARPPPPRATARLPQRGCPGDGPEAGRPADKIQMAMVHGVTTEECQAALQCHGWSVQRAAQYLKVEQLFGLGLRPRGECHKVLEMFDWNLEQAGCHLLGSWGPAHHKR
Sequence of PAS domain-containing serine/threonine-protein kinase (Homo sapiens) (Q96RG2 whole entry, the tested form may be a part): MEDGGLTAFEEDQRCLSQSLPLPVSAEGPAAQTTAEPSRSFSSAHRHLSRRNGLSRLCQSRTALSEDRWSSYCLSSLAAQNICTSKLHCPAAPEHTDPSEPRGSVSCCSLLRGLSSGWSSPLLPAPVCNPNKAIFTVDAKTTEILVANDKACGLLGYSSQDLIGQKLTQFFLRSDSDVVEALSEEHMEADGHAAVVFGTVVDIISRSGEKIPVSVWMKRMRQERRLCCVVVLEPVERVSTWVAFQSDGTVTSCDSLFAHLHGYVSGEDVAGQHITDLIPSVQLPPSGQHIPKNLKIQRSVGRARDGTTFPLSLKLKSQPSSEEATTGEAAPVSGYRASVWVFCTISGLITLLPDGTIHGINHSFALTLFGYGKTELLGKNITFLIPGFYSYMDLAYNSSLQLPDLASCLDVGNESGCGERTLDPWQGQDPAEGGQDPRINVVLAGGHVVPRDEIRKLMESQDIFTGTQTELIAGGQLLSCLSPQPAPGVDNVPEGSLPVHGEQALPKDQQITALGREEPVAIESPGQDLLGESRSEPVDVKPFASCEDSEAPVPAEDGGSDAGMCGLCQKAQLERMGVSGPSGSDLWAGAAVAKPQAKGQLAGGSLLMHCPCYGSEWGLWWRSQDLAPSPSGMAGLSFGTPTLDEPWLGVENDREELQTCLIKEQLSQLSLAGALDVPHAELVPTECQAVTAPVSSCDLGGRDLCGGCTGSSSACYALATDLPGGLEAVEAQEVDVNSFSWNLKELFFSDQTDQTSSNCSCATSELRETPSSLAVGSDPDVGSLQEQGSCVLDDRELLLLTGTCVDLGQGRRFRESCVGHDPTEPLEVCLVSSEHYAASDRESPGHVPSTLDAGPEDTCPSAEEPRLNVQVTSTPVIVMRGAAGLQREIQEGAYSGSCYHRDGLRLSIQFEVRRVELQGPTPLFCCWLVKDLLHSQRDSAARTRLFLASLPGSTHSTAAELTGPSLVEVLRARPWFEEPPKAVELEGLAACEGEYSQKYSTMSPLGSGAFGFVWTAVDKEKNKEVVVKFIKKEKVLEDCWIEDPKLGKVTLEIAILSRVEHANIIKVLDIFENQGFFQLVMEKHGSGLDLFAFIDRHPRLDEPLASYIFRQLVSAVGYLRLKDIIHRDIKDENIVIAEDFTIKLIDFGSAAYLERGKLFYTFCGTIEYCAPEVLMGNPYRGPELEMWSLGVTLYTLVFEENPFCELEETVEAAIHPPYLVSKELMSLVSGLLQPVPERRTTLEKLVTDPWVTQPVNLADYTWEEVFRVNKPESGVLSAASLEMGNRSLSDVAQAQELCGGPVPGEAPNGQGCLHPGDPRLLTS
T2 sequence (P54619 whole entry): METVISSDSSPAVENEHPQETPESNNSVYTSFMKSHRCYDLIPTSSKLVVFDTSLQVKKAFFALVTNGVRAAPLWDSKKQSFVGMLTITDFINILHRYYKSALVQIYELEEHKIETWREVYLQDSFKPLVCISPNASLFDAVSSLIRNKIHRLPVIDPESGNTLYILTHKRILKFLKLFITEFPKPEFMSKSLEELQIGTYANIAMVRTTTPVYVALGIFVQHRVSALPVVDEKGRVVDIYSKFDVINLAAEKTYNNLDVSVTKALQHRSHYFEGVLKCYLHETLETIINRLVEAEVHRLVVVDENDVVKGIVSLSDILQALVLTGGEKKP
T2 sequence (Q13131 whole entry partner): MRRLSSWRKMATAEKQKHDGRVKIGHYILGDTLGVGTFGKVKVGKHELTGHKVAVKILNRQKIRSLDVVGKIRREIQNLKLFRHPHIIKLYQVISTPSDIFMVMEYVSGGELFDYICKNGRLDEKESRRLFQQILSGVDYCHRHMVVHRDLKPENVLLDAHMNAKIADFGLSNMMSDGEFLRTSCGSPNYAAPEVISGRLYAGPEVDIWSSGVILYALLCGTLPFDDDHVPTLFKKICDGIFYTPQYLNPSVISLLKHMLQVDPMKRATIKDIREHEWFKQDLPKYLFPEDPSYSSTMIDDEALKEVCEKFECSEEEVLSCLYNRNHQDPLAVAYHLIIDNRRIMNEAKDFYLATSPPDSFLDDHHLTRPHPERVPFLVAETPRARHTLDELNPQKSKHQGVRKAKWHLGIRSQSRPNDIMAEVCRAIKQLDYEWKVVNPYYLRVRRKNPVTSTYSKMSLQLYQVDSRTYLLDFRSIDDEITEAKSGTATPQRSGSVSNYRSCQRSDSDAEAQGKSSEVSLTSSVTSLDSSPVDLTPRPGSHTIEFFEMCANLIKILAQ
T2 sequence (Q9Y478 2-270 partner limits assumed): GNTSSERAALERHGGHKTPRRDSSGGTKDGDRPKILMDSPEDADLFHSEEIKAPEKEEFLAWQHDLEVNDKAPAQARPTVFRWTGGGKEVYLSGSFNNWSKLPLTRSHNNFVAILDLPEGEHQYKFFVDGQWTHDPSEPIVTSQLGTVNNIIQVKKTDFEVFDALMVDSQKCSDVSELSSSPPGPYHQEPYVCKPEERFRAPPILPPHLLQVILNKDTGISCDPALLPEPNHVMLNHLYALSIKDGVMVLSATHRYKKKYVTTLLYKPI
Sequence of Serine/threonine-protein kinase PAK 4 (Homo sapiens) (O96013 whole entry, looked up): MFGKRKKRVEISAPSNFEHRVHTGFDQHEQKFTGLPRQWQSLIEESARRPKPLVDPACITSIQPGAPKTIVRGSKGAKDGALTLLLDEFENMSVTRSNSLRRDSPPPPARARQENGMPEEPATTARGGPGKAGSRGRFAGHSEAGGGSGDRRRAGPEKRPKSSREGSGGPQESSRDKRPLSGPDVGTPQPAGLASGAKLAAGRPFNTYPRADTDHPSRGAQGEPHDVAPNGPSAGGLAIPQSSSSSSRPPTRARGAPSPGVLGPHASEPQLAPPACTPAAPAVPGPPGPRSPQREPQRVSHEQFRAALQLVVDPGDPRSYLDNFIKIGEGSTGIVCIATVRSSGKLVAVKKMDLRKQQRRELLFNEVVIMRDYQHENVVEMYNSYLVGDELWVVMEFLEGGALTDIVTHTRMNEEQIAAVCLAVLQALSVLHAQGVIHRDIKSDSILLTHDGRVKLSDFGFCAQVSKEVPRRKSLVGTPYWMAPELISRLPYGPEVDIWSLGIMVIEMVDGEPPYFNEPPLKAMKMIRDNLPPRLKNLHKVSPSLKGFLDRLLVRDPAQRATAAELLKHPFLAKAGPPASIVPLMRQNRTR

| SMILES | residual activity [1] | residual activity [2] | residual activity [3] | residual activity [4] | residual activity [5] | residual activity [6] | residual activity [7] | residual activity [8] | residual activity [9] | residual activity [10] | residual activity [11] | residual activity [12] | residual activity [13] | residual activity [14] | residual activity [15] | residual activity [16] | residual activity [17] | residual activity [18] | residual activity [19] | residual activity [20] |
| --- | --- | --- | --- | --- | --- | --- | --- | --- | --- | --- | --- | --- | --- | --- | --- | --- | --- | --- | --- | --- |
| O=C(Nc1ccc(Cl)cc1)c1ccccc1NCc1ccncc1 | 100% | 99% | 117% | 128% | 76% | 130% | 72% | 78% | 72% | – | – | – | – | – | – | – | – | – | – | – |
| Nc1n[nH]c2nc3ccccc3nc12 | 94% | 85% | 90% | 70% | 40% | – | – | 83% | 86% | 84% | 84% | 68% | 67% | 51% | 86% | 88% | 87% | 40% | – | – |
| O=C(O)/C=C/c1cc(Br)c(Br)c(Br)c1Br | 108% | 101% | – | 82% | 63% | – | 85% | 56% | 76% | 102% | 76% | 79% | 88% | 87% | 101% | 94% | 102% | 94% | 6% | 98% |
| CCOC(=O)c1c(C)[nH]c(/C=C2\C(=O)Nc3ccccc32)c1C | 90% | 94% | – | – | 64% | 120% | 83% | 65% | 74% | 91% | 99% | 73% | 80% | 118% | 80% | 85% | 88% | 85% | 93% | – |
| O=C1NC(=O)C(c2c[nH]c3ccccc23)=C1c1c[nH]c2ccccc12 | 98% | 65% | 99% | – | 21% | 114% | 75% | 15% | 10% | – | 77% | 73% | – | 44% | 72% | 66% | 83% | 24% | 39% | – |
| CC(C)c1nn(-c2c(Cl)cccc2Cl)c2nc(Cc3ccc(OCCO)cc3)[nH]c(=O)c12 | 84% | 32% | 73% | 21% | 31% | – | – | 71% | 74% | 79% | 51% | 63% | 78% | 42% | 93% | 87% | 96% | 72% | – | 95% |
| CCCC(=O)Oc1ccc2[nH]c(C(=O)c3cc4ccccc4[nH]3)cc2c1 | 94% | 84% | 100% | – | 65% | 132% | 98% | 81% | 96% | 108% | 75% | 72% | 78% | 99% | 85% | 91% | 98% | 84% | 84% | – |
| O=C(NC(NC(=S)Nc1ccc(F)c([N+](=O)[O-])c1)C(Cl)(Cl)Cl)C(c1ccccc1)c1ccccc1 (stereo unspecified) | 100% | 97% | – | 66% | 78% | 94% | 103% | 71% | 77% | – | 61% | 100% | 81% | 97% | 90% | 89% | – | 86% | 75% | – |
| O=C(CCCc1ccc(-c2ccccc2F)cc1)Nc1ccc(O)cc1 | 103% | 91% | 104% | 95% | 75% | 111% | 94% | 89% | 99% | 96% | 103% | 89% | 88% | 44% | 106% | 106% | 96% | 78% | 108% | 99% |
| COc1ccc(Cl)cc1NC(=O)Nc1cc(C)nc2ccccc12 | 96% | 88% | 80% | 100% | 80% | – | – | 78% | 91% | 91% | 88% | 90% | 77% | 58% | 88% | – | 94% | 92% | 43% | – |
| Cn1sc(=O)n(Cc2ccccc2)c1=O | 94% | 89% | 97% | 94% | 64% | – | – | 82% | 90% | 96% | 94% | 77% | 64% | 71% | 83% | 89% | – | – | 138% | 81% |
| O=C1C(Cl)=C(N2C(=O)CCC2=O)C(=O)c2ccccc21 | 95% | 96% | 99% | 84% | 69% | 101% | 121% | 91% | 101% | – | 93% | 78% | 65% | 58% | 95% | 99% | 96% | 84% | 122% | 89% |
| O=C1NC(=O)c2c1c1c3ccccc3[nH]c1n1cncc21 | 81% | 82% | – | 91% | 23% | 97% | – | 34% | 29% | 98% | 73% | 38% | 77% | 48% | 49% | 38% | 15% | 13% | 26% | 99% |
